The campaign covered roughly 5,500 compounds. About 2,000 (36%) were called active. Not shown: some 18% with an inconclusive outcome. Rule as the data show it: active = normalized growth mostly below about 0.91 (no sharp cut-off); inconclusive = no clear call, values can overlap the other calls; inactive = mostly above about 0.92. The list shows a part of the results.
Assay: chemical genetic growth profiling, strain panel (AID 1159580);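 also: tested at 20 µM; growth read once vehicle control cultures reached saturation at 30 °C; 1 = growth at the plate median or of vehicle wells; lower values mean less growth of the strain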
Conditions: S. cerevisiae deletion strains, growth OD

Measured: normalized growth

Cc1c(Nc2ncccc2C(=O)O)cccc1C(F)(F)F
inactive: locus YAL021C, strain ccr4, stronger effect = lower value 0.937 | locus YAL026C, strain drs2, stronger effect = lower value 0.979 | locus YAL030W, strain snc1, stronger effect = lower value 0.981 | locus YBL061C, strain skt5, stronger effect = lower value 0.981 | locus YBR009C, strain hhf1, stronger effect = lower value 0.967 | locus YBR023C, strain chs3, stronger effect = lower value 0.99 | locus YBR171W, strain sec66, stronger effect = lower value 0.969 | locus YBR231C, strain swc5, stronger effect = lower value 1.01 | locus YBR279W, strain paf1, stronger effect = lower value 0.987 | locus YCL011C, strain gbp2, stronger effect = lower value 0.979 | locus YCL016C, strain dcc1, stronger effect = lower value 0.975 | locus YCL069W, strain vba3, stronger effect = lower value 0.985 | locus YCR088W, strain abp1, stronger effect = lower value 0.979 | locus YDL005C, strain med2, stronger effect = lower value 0.986 | locus YDL040C, strain nat1, stronger effect = lower value 0.981 | locus YDR001C, strain nth1, stronger effect = lower value 0.964 | locus YDR069C, strain doa4, stronger effect = lower value 0.966 | locus YDR137W, strain rgp1, stronger effect = lower value 0.979 | locus YDR159W, strain sac3, stronger effect = lower value 0.999 | locus YDR195W, strain ref2 0.955 | locus YDR297W, strain sur2, stronger effect = lower value 0.996 | locus YDR334W, strain swr1, stronger effect = lower value 0.961 | locus YDR335W, strain msn5, stronger effect = lower value 0.983 | locus YDR392W, strain spt3, stronger effect = lower value 1 | locus YEL003W, strain gim4, stronger effect = lower value 0.974 | locus YEL037C, strain rad23, stronger effect = lower value 0.989 | locus YEL061C, strain CIN8 (second series), stronger effect = lower value 0.981 | locus YER015W, strain faa2, stronger effect = lower value 0.988 | locus YER016W, strain bim1, stronger effect = lower value 0.978 | locus YER111C, strain swi4, stronger effect = lower value 0.963 | locus YER155C, strain BEM2 (second series), stronger effect = lower value 1.01 | locus YFR010W, strain ubp6, stronger effect = lower value 0.978 | locus YGL167C, strain pmr1, stronger effect = lower value 0.952 | locus YGL173C, strain kem1, stronger effect = lower value 0.984 | locus YGL227W, strain vid30, stronger effect = lower value 0.978 | locus YGL240W, strain doc1, stronger effect = lower value 1.02 | locus YGL253W, strain hxk2, stronger effect = lower value 0.968 | locus YHR013C, strain ard1, stronger effect = lower value 0.958 | locus YHR027C, strain rpn1, stronger effect = lower value 0.971 | locus YHR030C, strain SLT2, stronger effect = lower value 0.947 | locus YHR079C, strain IRE1, stronger effect = lower value 0.974 | locus YHR142W, strain chs7, stronger effect = lower value 0.96 | locus YJL092W, strain hpr5, stronger effect = lower value 0.961 | locus YJL095W, strain BCK1 (second series), stronger effect = lower value 0.983 | locus YJL095W, strain BCK1, stronger effect = lower value 0.989 | locus YJL115W, strain asf1, stronger effect = lower value 0.958 | locus YJL129C, strain trk1, stronger effect = lower value 0.955 | locus YJL154C, strain vps35, stronger effect = lower value 0.972 | locus YJL164C, strain tpk1, stronger effect = lower value 0.97 | locus YJL166W, strain qcr8, stronger effect = lower value 0.994 | locus YJL187C, strain SWE1, stronger effect = lower value 0.992 | locus YJR066W, strain TOR1, stronger effect = lower value 0.928 | locus YKL160W, strain elf1, stronger effect = lower value 0.967 | locus YKR026C, strain gcn3, stronger effect = lower value 0.972 | locus YKR091W, strain srl3, stronger effect = lower value 0.97 | locus YLL001W, strain dnm1, stronger effect = lower value 0.981 | locus YLL026W, stronger effect = lower value 0.978 | locus YLL041C, strain sdh2, stronger effect = lower value 0.953 | locus YLR027C, strain aat2, stronger effect = lower value 0.993 | locus YLR113W, strain HOG1, stronger effect = lower value 0.991 | locus YLR221C, strain rsa3, stronger effect = lower value 0.997 | locus YLR258W, strain gsy2, stronger effect = lower value 0.969 | locus YLR262C, strain YPT6 (second series), stronger effect = lower value 1.02 | locus YLR320W, strain mms22, stronger effect = lower value 1.01 | locus YLR342W, strain FKS1, stronger effect = lower value 0.988 | locus YLR357W, strain rsc2, stronger effect = lower value 0.952 | locus YLR370C, strain arc18, stronger effect = lower value 0.963 | locus YLR384C, strain iki3, stronger effect = lower value 1 | locus YML120C, strain ndi1, stronger effect = lower value 0.974 | locus YMR058W, strain fet3, stronger effect = lower value 0.972 | locus YMR125W, strain sto1, stronger effect = lower value 0.945 | locus YMR129W, stronger effect = lower value 0.972 | locus YMR205C, strain PFK2, stronger effect = lower value 0.977 | locus YMR231W, strain pep5, stronger effect = lower value 0.983 | locus YNL071W, strain lat1, stronger effect = lower value 0.981 | locus YNL183C, strain NPR1, stronger effect = lower value 0.954 | locus YNL209W, strain ssb2, stronger effect = lower value 0.983 | locus YNL248C, strain rpa49, stronger effect = lower value 0.996 | locus YNL322C, strain KRE1 (second series), stronger effect = lower value 0.97 | locus YNR049C, strain mso1, stronger effect = lower value 0.962 | locus YOR001W, strain rrp6, stronger effect = lower value 0.983 | locus YOR070C, strain gyp1, stronger effect = lower value 0.989 | locus YOR080W, strain dia2, stronger effect = lower value 0.979 | locus YOR083W, strain WHI5, stronger effect = lower value 0.98 | locus YOR106W, strain vam3, stronger effect = lower value 0.957 | locus YOR231W, strain MKK1, stronger effect = lower value 0.982 | locus YOR265W, strain rbl2, stronger effect = lower value 0.968 | locus YOR270C, strain vph1, stronger effect = lower value 0.983 | locus YOR290C, strain snf2, stronger effect = lower value 0.943 | locus YPL051W, strain arl3, stronger effect = lower value 1.01 | locus YPL078C, strain atp4, stronger effect = lower value 0.951 | locus YPL106C, strain sse1, stronger effect = lower value 0.982 | locus YPL240C, strain hsp82, stronger effect = lower value 0.98 | locus YPL256C, strain CLN2, stronger effect = lower value 0.951
